Screening results as filed in PubChem.
Most compounds without a hit are left out; they make up all but 12% or so of the library.
NS1 function inh: influenza NS1 inhibition | Potency, µM (titrated, usually from 46.1 µM), inactives show at the top dose activity, positive = more growth | actives 0.4% (n = 270,000); further: potency means the concentration at half of the fitted maximal effect; actives are rising curves; nearly all actives have a fitted effect of over 50% in size
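Growth recovery, yeast-based: influenza A NS1 expressed in S. cerevisiae causes slow growth, and suppressors are detected by OD600. The parent strain without NS1 is used as positive control.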
Shiga inhibitor: blocks Shiga toxin action in Vero cells; actives 9.2% (n = 290,000); inhibition, % at 38.7 µM; AID 2315; Vero cells, Shiga toxin protein synthesis inhibition reporter; in the data active means inhibition mostly above about 28%, no sharp cut-off; inactive means mostly below about 43%; further: 0% is about no effect
SARS PLP yeast: SARS-CoV PLP inhibition in yeast; S. cerevisiae expressing SARS-CoV PLpro, growth rescue; Potency, µM (titrated, usually from 32.9 µM), for the others: top-dose activity, positive = growth rescue, actives largely listed as activators; actives 0.19% (n = 330,000); further: potency means the concentration at half of the fitted maximal effect; 0% is about no effect; nearly all actives have a fitted effect of over 55% in size
CHX counter: affects cycloheximide protein synthesis inhibition readout, counter-screen | actives 12% (n = 300,000) | max response, % | cell reporter, cycloheximide protein synthesis inhibition counterscreen | AID 2314; in the data active means max response mostly above about 13%, no sharp cut-off; inactive means mostly below about 14%; further: read at 38.3 µM for the half of the compounds with a filed dose; 0% is about no effect
* marks the source's active call; other numbers are inactive results; ? = inconclusive; nt = no result shown; + = active, no number. Unless noted, the call rests on the fitted dose curve.

SMILES	NS1 function inh	Shiga inhibitor	SARS PLP yeast	CHX counter
COc1ccc(C(C#N)=C2C=CC(=NO)C=C2)cc1	-92%	-3	-21%	18*
Cc1ccc(NC(=O)C2=C(O)CCn3c2nc2ccccc23)cc1	-11%	37	-5%	22*
CCc1ncc(C(=O)c2ccc(OC)cc2)n1C	4%	9	2%	14*
CCOC(=O)C1(C/C(C)=N/NC(N)=O)CC(C)OC1=O (configuration not stated)	24%	-6	?	4
Fc1cccc(Cl)c1/C=C/c1cnc2ccccc2n1	-4%	75*	-1%	48*
Cc1cccc(C)c1OCCn1nnc2ccccc21	-12%	-11	nt	5
COc1ccccc1OCCCOc1c(Cl)cc(C)cc1Cl	-41%	21	-13%	15*
CC(C)COc1ccc(C(=O)Nc2ccc([N+](=O)[O-])cc2)cc1	-2%	51*	1%	30*
O=C(CSc1nnc(-c2ccc(O)cc2)o1)N1CCOCC1	?	114	9%	53*
CC(=O)c1ccc(OCc2cc(C(=O)N(C)C(C)c3nccs3)no2)cc1 (configuration not stated)	-19%	35*	-19%	30*
COc1ccccc1-c1nnc(-c2ccc(N3CCOCC3)cc2)o1	-9%	62*	4%	35*
O=C(c1cccc(C(F)(F)F)c1)C1CCCN(C(=O)C2CCOCC2)C1 (configuration not stated)	8%	4	-1%	14*
O=[N+]([O-])c1ccc(/C=N/Nc2ccnc3cc(Cl)ccc23)o1	-89%	169*	-13%	27
COc1ccc(C2C=C(c3ccc(Br)cc3)Nc3nnnn32)c(OC)c1 (configuration not stated)	nt	66*	nt	33*
Cc1cc(C(=O)CSc2nnc(-c3ccccc3)o2)c(C)n1CC1COc2ccccc2O1 (configuration not stated)	3%	39*	6%	9
COc1ccc2cc(C(=O)C3CCCN(C(=O)CCc4ccccn4)C3)ccc2c1 (configuration not stated)	-35%	31*	-1%	24*
COc1cccc(CN2CC(C(=O)N(C)CC3CCOCC3)CCC2=O)c1 (configuration not stated)	25%	41	5%	7
CCNc1nc(SCCOc2ccc(Cl)cc2Cl)nc(N(C)C)n1	nt	50	0%	10
O=C(CNS(=O)(=O)c1cccc(Br)c1)NCCCc1ccccc1	-14%	3	14%	-8
CCOc1cc(N2CCOCC2)c(OCC)cc1NC(=O)COC(=O)c1ccccc1C	28%	-9	27%	-4
Cc1ccc(/C=C/C2=Cc3c(sc(NC(=O)CSc4n[nH]c(N)n4)c3C#N)C(C)(C)C2)o1	18%	11	12%	-1
Nc1nc(-c2cc(O)ccc2[N+](=O)[O-])cc(-c2ccccc2)c1[N+](=O)[O-]	4%	-10	3%	-3
O=C(O)COc1ccc2occ(C(=O)c3ccccc3)c2c1	1%	1	-14%	-3
Cc1nnc(SCC(=O)Nc2cc(S(=O)(=O)N3CCOCC3)ccc2C)s1	nt	nt	3%	nt
Cc1nn(-c2ccccc2)c(N)c1C(O)(CSc1nccn1C)C(F)(F)F (configuration not stated)	-3%	-8	2%	-2
SMILES	NS1 function inh	Shiga inhibitor	SARS PLP yeast	CHX counter
C[Si](C)(c1ccc(C(=O)O)cc1)c1ccc(C(=O)O)cc1	5%	nt	nt	nt
Cc1ccc(S(=O)(=O)NC(=O)c2cc(C)n(-c3ccc(N(C)C)cc3)c2C)cc1	14%	51*	-56%	19*
Cc1cc(C)n(-c2ccc(C(=O)Nc3ccc(S(=O)(=O)N(C)C)cc3)cc2)n1	-19%	-10	29%	-6
N#C/C(=C\c1ccc(F)c(Br)c1)C(=O)NC1CC1	-4%	42*	-1%	30*
O=C(CC1(O)C(=O)Nc2ccccc21)c1ccccc1O (configuration not stated)	-5%	-10	0%	-3
O=C(O)CCC(=O)Nc1nc(-c2ccccc2)cs1	2%	-10	0%	-2
COc1ccc(S(=O)(=O)N2CCOC2CNC(=O)C(=O)NCc2ccccc2Cl)cc1 (configuration not stated)	-16%	2	3%	-3
O=C(NCC(NS(=O)(=O)OCC(Cl)(Cl)Cl)c1ccccc1)C(F)(F)F (configuration not stated)	18%	9	1%	-1
CC(C)c1ccc(C(O)Cc2nc3ccccc3n2C)cc1 (configuration not stated)	3%	127*	5%	60*
COc1ccc(NC(=O)c2ccc3nc[nH]c3c2)c(OC)c1	nt	11	-1%	10
C/C(=N\Nc1ccc([N+](=O)[O-])cc1)c1ccc(N2CCOCC2)cc1	-31%	-12	0%	-3
O=C(NCc1ccco1)c1ccc(OCC2CCCO2)cc1 (configuration not stated)	-2%	23	3%	20*
CCOC(=O)c1ccc(CNCc2ccccc2)cc1	1%	50*	-6%	29*
Cc1ccc(NC(=O)c2cnccn2)nc1	28%	-5	-1%	-3
O=c1[nH]c(SCC2CCCCO2)nc2ccccc12 (configuration not stated)	?	81*	1%	24*
COc1ccc(C(=O)/C=C/Nc2ccc(NC(C)=O)cc2)cc1OC	-17%	22	-9%	0
Cc1ccc(NC(=O)N2CCCc3ccccc32)cc1C	-27%	53*	0%	39*
COc1ccc(CNC(=O)Nc2ccc(C)cc2)cc1	4%	76*	1%	24*
COc1cccc(Nc2nc3ccccc3n3nnnc23)c1	-3%	32	-7%	25
CCc1sc(C(=O)Nc2ccc3c(c2)OCO3)cc1C	nt	nt	-9%	nt
COc1ccccc1C(=O)NC(=S)N1CCc2ccccc21	8%	7	-1%	3
Cc1cc(C)n2nc(SCC3COc4ccccc4O3)nc2n1 (configuration not stated)	?	89*	4%	51*
CCCCCCCSc1nsc(N)n1	-40%	65*	-26%	3
COc1cc2c(cc1OC)/C(=C/C(=O)c1cccc([N+](=O)[O-])c1)NCC2	12%	-3	-2%	-1
CCc1ccc(NC(=O)CCc2ccc(C)o2)cc1	-39%	nt	0%	37*
Cc1cc(C)n(-c2nc3ccccc3c(=O)n2OCC#N)n1	-39%	115*	16%	38*
COc1ccc(/C=C/C(=O)Nc2ccccc2)cc1OC	nt	127*	-2%	36*
